A word on the inhibition: it is the drop in the measured response relative to a control, in per cent.

Each structure is given as a SMILES string. Several values for one entry are separate records, joined by “and”; a condition that tells them apart may be missing. Identical values can stand only once. Among all 340,000 compounds or so, about 3,400 (1%) were called active.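 How the source made its calls: active means inhibition above the mean over all tested compounds plus 3 SD (cut at about 4.2% in these data); inactive means the rest.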 This excerpt belongs to a sample that is enriched for actives. The source holds several records for some structures; these can differ, active in one and inactive in another.

For this experiment, the target named is Nuclear receptor subfamily 0 group B member 1 (Homo sapiens) (UniProt P51843). Nature of the experiment: relief of DAX1 transcriptional repression – cell-based, HEK293, Gal4-DAX1, luciferase luminescence, primary screen (AID 504766).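 Further: 0% = DAX1-transfected cells with DMSO and 100% = empty-vector control cells with DMSO; inhibition shows as a rise in luminescence from relieved DAX1 repression.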 To be noted: HEK293 Gal4-DAX1 luciferase reporter, at 6.75 µM, stronger effect = higher value. In general terms: In a reporter assay the amount or activity of a reporter protein is the signal.
Chain of Nuclear receptor subfamily 0 group B member 1 (Homo sapiens) (P51843 207-470 limits assumed): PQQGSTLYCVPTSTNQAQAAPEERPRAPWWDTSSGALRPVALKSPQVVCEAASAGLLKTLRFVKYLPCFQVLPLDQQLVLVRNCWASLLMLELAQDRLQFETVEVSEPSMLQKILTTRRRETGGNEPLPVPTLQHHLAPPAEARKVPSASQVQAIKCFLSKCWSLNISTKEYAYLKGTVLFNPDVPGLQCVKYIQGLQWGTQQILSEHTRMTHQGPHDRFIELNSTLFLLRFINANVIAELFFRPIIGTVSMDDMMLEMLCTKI
Take `O=C(c1ccco1)N1CCN(CCOc2ccccc2)CC1`: the inhibition is 3.53% (inactive).

For `CCC(=O)Nc1ccc2nn(-c3ccc(F)cc3)nc2c1`, the inhibition is 1.93% (inactive).

In the case of `Cc1ccc(Cc2c(-c3ccc(C)cc3)nc3c4ccccc4ccn23)cc1`, the inhibition was 0.53% (inactive).

As for `COc1cccc(NC(=S)NC(=O)c2c(Cl)c(C)nn2C)c1`, the inhibition was 4.28% (active).

Turning to `Cc1nnc(SC(C)C(=O)c2c[nH]c3ccccc23)n1C1CC1` (stereo not given), the inhibition was 0.71% (inactive).

With `O=[N+]([O-])c1cc(Cl)cc(/C=N/NC(=S)Nc2cc(S(=O)(=O)N3CCOCC3)ccc2Cl)c1O`, the inhibition was 4.75% (active).

Regarding `COc1ccc(-n2nc(C(=O)NCC(=O)N3CCC(C(N)=O)CC3)c3ccccc3c2=O)cc1OC`, the inhibition is 5.14% (active).

For `COc1ccc(-c2cnc3c(c2)C(=O)N([C@H](C)CO)C[C@@H](C)[C@H](CN(C)Cc2ccccc2)O3)cc1`, the inhibition was 1.69% (inactive).

Consider `COc1ccc(C2Nc3ccccc3C(=O)N2c2ccc(F)cc2)cc1Cn1nnc2ccccc21` (stereo not given), for which the inhibition is -0.72% (inactive).

`CCOC(=O)C=Cc1ccc(C(=O)OCC)[nH]1`: the inhibition was -1.29% (inactive).

Turning to `O=C(NCCCn1ccnc1)c1ccccc1F`, the inhibition was 1.27% (inactive).

On to `Cc1cccc(C(=O)C(O)(c2ccccc2)C2CCCCC2=O)c1` (stereo not given), for which the inhibition was 0.38% (inactive).

Take `COc1ccccc1N1CCN(C(=O)C(=O)N/N=C/c2ccccc2F)CC1`: the inhibition was -0.62% (inactive).

For `N#CCCN1CCN(S(=O)(=O)c2ccc(S(=O)(=O)NC3CCCCC3)cc2)CC1`, the inhibition is 4.67% (active).

As to `c1ccc(-c2ccc3c(c2)NC(C2Nc4cc(-c5ccccc5)ccc4O2)O3)cc1` (stereo not given), the inhibition was -0.52% (inactive).

Turning to `Cc1noc(C)c1S(=O)(=O)N(C)C[C@H]1OCCCC[C@@H](C)Oc2ccc(NC(=O)CCCN(C)C)cc2C(=O)N([C@H](C)CO)C[C@@H]1C`, the inhibition was 0.48% (inactive).

In the case of `N/C(=N\OS(=O)(=O)c1cccc([N+](=O)[O-])c1)c1ccncc1`, the inhibition was 4.92% (active).

Take `COc1ccc(-c2nnc(SC(C)C(=O)NC3CC3)o2)cc1` (stereo not given): the inhibition was 1.85% (inactive).

For `Cn1c(COc2ccc(Cl)cc2)nc2ccccc2c1=O`, the inhibition is 0.73% (inactive).

Consider `Clc1ccccc1-c1cc(COc2ccc3ccccc3c2)no1`, for which the inhibition is 4.61% (active).

Regarding `CCCCN1C[C@H](c2ccc(Br)cc2)[C@@H](CC(=O)Nc2ccc(Br)cc2)C1=O`, the inhibition was -0.08% (inactive).

Turning to `Cc1ccc(S(=O)(=O)N2CCC(C(=O)N3CCCCCCC3)CC2)cc1`, the inhibition was -0.36% (inactive).

Turning to `O=C(OCC(=O)N1CCCCCC1)c1cccc(Cl)c1Cl`, the inhibition is 3.82% (inactive).

Consider `Cc1cc(-c2nc(C)c(-c3nnc(SCC(=O)Nc4ccccc4)n3C)s2)no1`, for which the inhibition was -0.43% (inactive).

Take `C[C@@H]1CN([C@H](C)CO)C(=O)CCCn2cc(nn2)CO[C@H]1CN(C)S(C)(=O)=O`: the inhibition was 0.1% (inactive).

In the case of `COc1cc2nnn(-c3ccncc3)c2cc1OC`, the inhibition is 1.02% (inactive).

`Fc1cccc(Cc2noc(CN3CCN(c4cnccn4)CC3)n2)c1`: the inhibition is -1.08% (inactive).

As for `COc1ccc(NC(=O)CN2C(=O)CSc3ccc(S(=O)(=O)N4CCC(C)CC4)cc32)cc1`, the inhibition was -0.82% (inactive).

As for `Cc1nc2ccccc2nc1CC(O)(c1ccccc1)c1ccccc1`, the inhibition is 1.49% (inactive).

`CCN(CC)C(=O)C1=C(C)N(Cc2ccc(C(C)(C)C)cc2)C(=O)C(CC(=O)NCc2cccc3ccccc23)C1` (stereo not given): the inhibition was -0.14% (inactive).

Take `CCN(Cc1ccncc1)C(=S)Nc1ccccc1C`: the inhibition is 0.81% (inactive).

For the compound `COc1ccc(NC(=O)C[C@H]2C(=O)N(CCc3ccccc3)C[C@@H]2C)cc1`, the inhibition was 0.1% (inactive).

With `CCOC(=O)C(NC(C)=O)C(=O)Nc1ccc(OC)cc1` (stereo not given), the inhibition is 1.97% (inactive).

With `CCCc1ccc(S(=O)(=O)N2CCN(C(=O)c3cc(C)on3)CC2)cc1`, the inhibition is -0.87% (inactive).

As to `COC(=O)[C@H]1C[C@H](OC(=O)NCc2ccccc2)[C@@]2(O)CN(S(=O)(=O)c3ccc(C)cc3)CC2[C@H]1C(=O)OC` (stereo not given in full), the inhibition was 0.61% (inactive).

As to `Cc1[nH]c2ccccc2c1C(=O)C(=O)NCc1nnnn1-c1cccc(F)c1`, the inhibition is -0.63% (inactive).

Consider `O=C(CN1CCN(S(=O)(=O)c2cc(Cl)ccc2Cl)CC1)c1ccc(O)c(O)c1`, for which the inhibition was 0.26% (inactive).

For the compound `CCOC(=O)C(=Cc1ccccc1)C(=O)c1ccccc1`, the inhibition is -1.17% (inactive).

For `Cc1ccc(CCNC(=O)CN2C(=O)CSc3ccc(S(=O)(=O)N4CCOCC4)cc32)cc1`, the inhibition was 0.18% (inactive).

Take `Cc1cccnc1CC(C)NC(=O)c1cc(COc2cncc(Cl)c2)on1` (stereo not given): the inhibition was 0.03% (inactive).

Regarding `CCn1c(SCC(=O)NC2CCCC2)nnc1-c1ccoc1C`, the inhibition was 4.45% (active).

Turning to `Cc1ccc(S(=O)(=O)/N=C2\C=C(NS(=O)(=O)c3ccc(C)cc3)C(=O)c3ccccc32)cc1`, the inhibition is -1.06% (inactive).

With `CC(C)C(=O)N1CCN(CCN=CC2=C(O)CC(c3ccco3)CC2=O)CC1` (stereo not given), the inhibition is 5.43% (active) and 1.58% (inactive).

Consider `CN(C)/C=C(/C(=O)c1ccc(Cl)cc1)S(=O)(=O)c1ccccc1`, for which the inhibition is -0.69% (inactive).

Take `O=C(CSc1nnc(SCc2ccc(F)cc2)s1)Nc1ccc(C(=O)O)cc1`: the inhibition is -0.63% (inactive).

With `O=S(=O)(c1ccccc1)N1CCc2ccccc21`, the inhibition was 5.18% (active).

With `c1ccc(-c2c[nH]c(-c3ccccc3)c2)cc1`, the inhibition was 4.28% (active).

As to `O=C(Cn1c(=S)nc2ccccn21)N1CCc2ccccc2C1`, the inhibition was 1.21% (inactive).

For `CC(C)C1CCN(C(=O)C2CCC(=O)N(C3CCCCCC3)C2)CC1` (stereo not given), the inhibition was 1.56% (inactive).

On to `CC(=O)N1C(=O)C2(Nc3ccccc3N2)c2ccccc21`, for which the inhibition was 0.59% (inactive).

With `COCCNC(=O)COc1ccc(N(C)S(=O)(=O)c2ccc3ccccc3c2)cc1`, the inhibition is -1.92% (inactive).

On to `COc1ccc(Cn2c(=O)oc3ccccc32)cc1`, for which the inhibition is 0.51% (inactive).

Consider `COc1ccc(-c2csc3nc(-c4ccccc4F)oc(=O)c23)cc1OC`, for which the inhibition was -1.37% (inactive).

Consider `C/C(COc1ccccc1)=N\NC(=O)c1nnn(-c2nonc2N)c1-c1ccc(C)cc1`, for which the inhibition is 1.15% (inactive).

As for `O=C(CN1CCCC1)Nc1sc2c(c1C(=O)Nc1ccccc1)CCCC2`, the inhibition was 1.85% (inactive).

For the origin of these results see PubChem BioAssay AID504766 (The Scripps Research Institute Molecular Screening Center, 2011).
